Screening data (PubChem)
ALOX12 inh – blocks human arachidonate 12S-lipoxygenase. purified 12hLO, xylenol orange hydroperoxide absorbance. Potency, µM (doses to about 108 µM), without a hit: at the top dose activity change, negative = inhibition, most hits filed as inhibitors. hit rate 1.1% among 580,000. AID 1671190
Target sequence (P18054 whole entry, looked up): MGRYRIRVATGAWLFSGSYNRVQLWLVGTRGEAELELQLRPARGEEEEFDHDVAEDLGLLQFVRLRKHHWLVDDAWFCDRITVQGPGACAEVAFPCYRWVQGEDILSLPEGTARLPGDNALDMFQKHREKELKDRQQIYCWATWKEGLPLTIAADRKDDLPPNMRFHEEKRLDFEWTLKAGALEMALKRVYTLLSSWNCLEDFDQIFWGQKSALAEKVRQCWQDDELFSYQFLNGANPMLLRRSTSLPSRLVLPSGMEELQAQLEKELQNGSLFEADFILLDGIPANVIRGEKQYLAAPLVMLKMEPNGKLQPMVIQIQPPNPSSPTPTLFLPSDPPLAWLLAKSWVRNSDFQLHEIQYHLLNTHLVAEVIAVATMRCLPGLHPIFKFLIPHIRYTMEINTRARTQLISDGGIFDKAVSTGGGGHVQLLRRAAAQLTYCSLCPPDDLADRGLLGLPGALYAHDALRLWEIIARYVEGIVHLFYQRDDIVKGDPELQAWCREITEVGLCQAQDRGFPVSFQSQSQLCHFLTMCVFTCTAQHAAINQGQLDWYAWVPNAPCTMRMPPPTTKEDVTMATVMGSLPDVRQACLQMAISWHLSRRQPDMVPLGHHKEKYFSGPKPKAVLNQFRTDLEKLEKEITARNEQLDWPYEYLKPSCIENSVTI
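Hydroperoxide product was detected by ferrous iron/xylenol orange as the 573 to 405 nm absorbance ratio. Arachidonic acid at 40 uM (final) was turned over for 30 min at room temperature by 150 nM human 12hLO, pH 7.0 Hepes buffer, after 15 min compound preincubation.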
VP16 counter – Gal4-VP16 reporter inhibition counter-screen | Drosophila S2 Gal4-VP16 UAS-luciferase, luminescence, 20 h | Potency, µM (top dose mostly 53.6 µM), inactives show at the top dose activity, negative = inhibition, most hits filed as inhibitors | hit rate 3.5% among 310,000;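 also: Gal4-VP16 expression switched on by copper sulfate through the metallothionein promoter; nearly all actives have a fitted effect of over 50% in size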
RORg inh – blocks mouse ROR gamma transcriptional activity | P51450 | Drosophila S2 Gal4-RORgamma UAS-luciferase reporter, 20 h | Potency, µM (series often up to 53.6 µM), inactives show at the highest dose activity change, negative = inhibition, actives largely listed as inhibitors | hit rate 5.4% among 310,000 | AID 2551; also: nearly all actives have a fitted effect of over 60% in size
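Drosophila S2 cells stably expressing Gal4-DBD/mouse RORγ fusion under metallothionein promoter plus UAS-luciferase; compound 1 h, then 700 uM CuSO4 induction for 20 h at ambient temperature; inhibition read as reduced luminescence.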
TDP1 cell CPT – DT40-hTDP1 cell growth loss with CPT; hit rate 12% among 420,000; Potency, µM (top dose mostly 46.2 µM), for inactives: top-dose activity change, negative = growth inhibition, usual class: inhibitors; AID 686979; chicken DT40 Tdp1-/-;hTDP1 cells + 20 nM CPT, ATP luminescence, 48 h; also: nearly all actives have a fitted effect of over 55% in size
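Cell growth measured by CellTiter-Glo luminescence after a minimum 48 h, 37 C compound exposure with 20 nM CPT in Tdp1-knockout DT40 cells stably expressing hTDP1, seeded 400/well; qHTS titration format.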
DT40 TDP1 no CPT – qHTS for Inhibitors of human tyrosyl-DNA phosphodiesterase 1 (TDP1): qHTS in cells in absence of CPT. DT40 Tdp1-/- hTDP1 cells, no CPT, ATP luminescence, 48 h. Potency, µM (highest dose often 46.2 µM), for the others: at the highest dose activity change, negative = growth inhibition, hits mostly inhibitors. hit rate 15% among 420,000. AID 686978, 2013; also: nearly all actives have a fitted effect of over 55% in size
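Growth kinetics read by CellTiter-Glo luminescence after ≥48 hr at 37 °C. Cells: DT40 Tdp1-/- stably carrying human TDP1, 400 per well, compound exposure in the absence of CPT (DMSO vehicle).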
ELG1 repair inh – inhibitors of ELG1-dependent DNA repair in HEK293T cells; AID 504467; Potency, µM (titrated, usually from 46.1 µM), inactives show at the top dose activity change, negative = inhibition, hits mostly inhibitors; HEK293T ELG1-luciferase reporter, luminescence, 16 h; DNA damage induced by 5-fluorouridine; hit rate 2.3% among 330,000; also: nearly all actives have a fitted effect of over 55% in size
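Step one: seed 2,000 cells per well. Step two: pin-transfer compound or DMSO alongside 5-fluorouridine. Step three: incubate 16 hr, 37 °C, 5% CO2. Step four: add ONE-Glo, wait 30 min, read luminescence.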
* = called active by the depositor; i = inactive; ? = inconclusive; / = not tested or not shown; [ ] = remark or other dose. Sampled rows, rich in hits. Any-hit rate of the full collection: about 15%. Calls follow the shape of the dose curve; as a rule, active = well fitted curve in the direction sought with a large enough effect; inconclusive = small, poorly fitted or top-dose-only effect, or another doubt; inactive = no such curve, though single readings can be large; an effect the other way counts as inactive or inconclusive. % is scaled to controls: 0 for no effect and ±100 for the full control effect; potency is read from the fitted curve at half-maximal effect.

SMILES	ALOX12 inh	VP16 counter	RORg inh	TDP1 cell CPT	DT40 TDP1 no CPT	ELG1 repair inh
NC(=O)c1c(NC(=O)c2cccs2)sc2c1CCCCCC2	?	8%	?	?	?	?
Cc1ccc(S(=O)(=O)N2CCCCC2)cc1NC(=O)COc1ccccc1	-7%	/	/	?	?	?
O=C(Cc1ccccc1)Nc1nccs1	0%	28%	-16%	-17%	-14%	1%
CC1CCN(CC2CCCCN2)CC1 (configuration not stated)	-3%	/	/	/	/	/
COc1ccc(N(CC(=O)NCc2ccc(Cl)cc2)S(=O)(=O)c2c(C)n[nH]c2C)cc1	?	0%	3%	2%	-16%	8%
COc1ccc(-c2csc(C(C)(O)c3cccc(F)c3)n2)cc1OC (configuration not stated)	?	/	/	23µM*	15µM*	/
Cc1ccc(C(=O)N/C(=C/c2ccc(-c3cccc([N+](=O)[O-])c3)o2)C(=O)NC(C)C)cc1	10%	4%	?	?	?	?
CCOc1ccc(C(=O)CCN2CCCCC2)cc1	306%	-9%	33%	21µM*	?	-4%
Nc1c(C(=O)NCCc2ccccc2)sc2nc(N3CCOCC3)c3c(c12)CCCC3	-22%	-3%	?	16µM*	23µM*	-16%
N#CC(c1ccc([N+](=O)[O-])cc1)C(CC(=O)c1ccccc1)c1ccccc1 (configuration not stated)	-3%	/	/	?	16µM*	/
O=C(Nc1ccncc1)Nc1cccc(Cl)c1	?	-4%	23%	?	-23%	?
O=C(/C=C/c1cccs1)N1CCC2(CC1)Oc1ccc(Cl)cc1C(=O)C21CC(c2ccc(Cl)cc2)=NO1 (configuration not stated)	-13%	/	/	2%	-6%	/
Cc1cccc(N2CCN(C(=O)Cn3nc(C)n4cccc4c3=O)CC2C)c1 (configuration not stated)	2%	1%	-14%	?	-25%	-15%
COc1ccc(/C(C)=N/NC(=O)CNC(=O)CCc2ccccc2)c(OC)c1	0%	?	?	?	18µM*	-7%
CC1=C(C(=O)OCC(F)(F)C(F)(F)F)C(c2ccc3c(c2)OCO3)NC(=O)N1 (configuration not stated)	-10%	/	/	/	/	/
CCOc1ccc(S(=O)(=O)Nc2ccc3c(c2)CCCN3S(=O)(=O)c2ccc(C)cc2)cc1	?	/	/	?	18µM*	/
COC[C@H]1CCCN1C(=O)C[C@@H]1O[C@H](CNC(=O)Nc2ccccc2)[C@@H](O)[C@H]1O	6%[176 µM]	/	/	/	/	/
CC1(C(=O)Nc2ccc3nc[nH]c3c2)CCN1C(=O)C/C=C/c1ccccc1 (configuration not stated)	15%	/	/	?	?	/
COc1ccc(-n2c(-c3cccc(F)c3)nc3c(cnn3-c3ccc(C)cc3)c2=O)cc1	-12%	/	/	18µM*	26µM*	/
COc1cccc2c1OC1(CCN(C(C)=O)CC1)N1N=C(c3ccccc3OC(F)F)CC21 (configuration not stated)	-12%	/	/	/	/	/
COC(=O)c1cc(S(=O)(=O)n2nc(C)c(Br)c2C)c(Cl)cc1Cl	1%	17%	11%	26µM*	15µM*	7%
CC(C)NC(=O)C1(C)CCCN1C/C=C/c1ccccc1 (configuration not stated)	?	/	/	21µM*	23µM*	/
COc1ccccc1OCC(=O)N(Cc1nc(-c2ccccc2)no1)C1CCCCC1	?	2%	?	23µM*	21µM*	?
CCCOc1ccc(NC(=O)COc2ccc(OC)cc2)c2cccnc12	22%	/	/	/	/	/
CCOc1ccc(-c2cn3ccccc3n2)cc1[N+](=O)[O-]	-14%	-17%	-14%	?	?	?
CCCN1CCN(c2ncnc3c2nnn3Cc2ccccc2)CC1	23%	-6%	-2%	16µM*	21µM*	-19%
C/C(=N\O)c1ccc(-n2cccc2)cc1	-5%	/	/	/	/	/
CC(C)Nc1nc(NCCOc2ccccc2Cl)c2sc(-c3ccccc3)cc2n1	?	/	/	6.5µM*	6.5µM*	/
Cc1cccc2cc3c(N)c(C(=O)N4CCc5ccccc54)sc3nc12	?	-4%	-7%[10 µM]	3.7µM*	2.9µM*	-2%
CC(C)c1nc(N2CCN(C(=O)c3ccccc3)CC2)c(C#N)c2c1COC(C)(C)C2	1%	8%	2%	?	?	?
